Sm TGR block: qHTS Assay for the Inhibitors of Schistosoma Mansoni Peroxiredoxins; Schistosoma mansoni thioredoxin glutathione reductase (TGR), Q962Y6; purified TGR, DTNB reduction, TNB absorbance 405 nm; Potency, µM (titrated, usually from 114 µM), hits mostly inhibitors; 360,000 compounds, 3% hits; note: nearly all actives have a fitted effect of over 60% in size
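TGR 20 nM + NADPH 100 uM (dispensed conc.), cpd preinc 15 min RT; start with NADPH (500 uM addition) then DTNB (15 mM addition). Kinetic TNB absorbance, 405 nm filter. Four-parameter Hill fit across titration.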
AmpC inh no detg: qHTS Inhibitors of AmpC Beta-Lactamase (assay without detergent) | 330,000 compounds, 0.52% hits | Potency, µM (titrated, usually from 57.1 µM), hits mostly inhibitors | AID 485341, 2010 | AmpC nitrocefin hydrolysis, absorbance 480 nm, 0.0001% Triton; note: nearly all actives have a fitted effect of over 20% in size
Target sequence (P00811 whole entry, looked up): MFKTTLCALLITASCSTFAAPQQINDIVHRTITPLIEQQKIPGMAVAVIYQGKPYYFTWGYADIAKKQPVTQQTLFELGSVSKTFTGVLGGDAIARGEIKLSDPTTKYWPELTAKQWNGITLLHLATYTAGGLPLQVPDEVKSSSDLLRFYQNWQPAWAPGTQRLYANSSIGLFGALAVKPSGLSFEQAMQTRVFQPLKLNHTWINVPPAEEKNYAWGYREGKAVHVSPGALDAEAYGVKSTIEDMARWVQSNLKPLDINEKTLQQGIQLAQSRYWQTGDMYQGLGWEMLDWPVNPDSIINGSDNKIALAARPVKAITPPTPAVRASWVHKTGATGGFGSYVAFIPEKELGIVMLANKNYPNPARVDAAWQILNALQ
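20 mM phosphate pH 7.0 + 0.01% (detergent screen) or 0.0001% Triton X-100; 5.3 nM AmpC reagent; cpd preinc 15 min RT; nitrocefin (800 uM stock) to start; A480 q20 s × 4 min; Activity was normalised to no-enzyme and no-compound control wells.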
AmpC inh detg: qHTS Inhibitors of AmpC Beta-Lactamase (assay with detergent); P00811; Potency, µM (top dose mostly 114 µM), hits mostly inhibitors; 370,000 compounds, 0.041% hits; AmpC hydrolysis of nitrocefin, absorbance 480 nm, 0.01% Triton; AID 485294, 2010; note: nearly all actives have a fitted effect of over 25% in size
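AmpC (5.3 nM in the dispensed reagent) in 20 mM phosphate pH 7.0 with 0.01% (detergent screen) or 0.0001% Triton X-100 was preincubated with compounds for 15 min at room temperature. Nitrocefin was then added from an 800 uM solution, and hydrolysis was followed at 480 nm.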
Each line names hits and unclear results; the compound was inactive in the other large screens. A selection: hits, their analogues and other compounds. The true share with any hit is near 3.3%. Calls come from the whole dose curve; as a rule, active = well fitted curve in the direction sought with a large enough effect; inconclusive = small, poorly fitted or top-dose-only effect, or another doubt; inactive = no such curve, though single readings can be large; an effect the other way counts as inactive or inconclusive.

COc1ccc(N2C3=C(CC4=C2CCCC4=O)C(=O)CCC3)cc1	Sm TGR block 39.8µM
CCc1nnc(NC(=O)COc2ccc(N(C)S(=O)(=O)c3ccc(C)cc3)cc2)s1	none
CC(C)(C)C1c2[nH]c3ccccc3c2CCN1Cc1cccc(OCCO)c1 (stereo not given)	none
O=C(CCN1Cc2ccccc2C1)c1ccc2c(c1)OCCO2	Sm TGR block 0.89µM
COc1ccc(N2C3=C(CC4=C2CC(C)(C)CC4=O)C(=O)CC(C)(C)C3)cc1	Sm TGR block inconclusive
O=C(CC1Nc2cccc3cccc(c23)NC1=O)Nc1ccccc1 (stereo not given)	none
O=C(Cn1cc2c(n1)CCCC2)NCCCN1CCCC1	none
COC(=O)c1ccc([C@H]2C=C(C(=O)O)O[C@@H](OCc3ccc(CO)cc3)C2)cc1	Sm TGR block 10µM
O=C(CSc1nc2ccccc2s1)N/N=C/c1ccco1	none
CC(C)OC(=O)CSc1nc(N)c(C#N)cc1C#N	none
Cc1ccc(C)c(N2CCN(C(=O)c3cc(C)nc4c3c(C)nn4-c3ccccc3)CC2)c1	none (no result: AmpC inh no detg)
O=[N+]([O-])c1cc([As](=O)(O)O)ccc1O	Sm TGR block 32µM, AmpC inh detg inconclusive
COc1cc2c(cc1OC)CN(C(=O)c1ccc(Br)o1)CC2	Sm TGR block 39.8µM
Cc1ccc(C)c(S(=O)(=O)N2CCCOC2CNC(=O)C(=O)NCCc2ccccc2)c1 (stereo not given)	none
CCO[C@@H]1OC(C(=O)NCc2ccccc2)=C[C@H](c2ccc3c(c2)OCO3)[C@H]1CCCO	none
COc1cccc(C2=CC(c3ccc(C)cc3)n3ncnc3N2)c1 (stereo not given)	Sm TGR block 18µM, AmpC inh detg inconclusive
Oc1ccc(CNc2ccc(C(F)(F)F)cc2Cl)c2cccnc12	Sm TGR block 1µM
Cc1nc(C)c(C(=O)NNS(=O)(=O)c2ccc3ccccc3c2)s1	none
Cc1ccc(NC(=O)CN2C=NS(=O)(=O)c3ccccc32)c(C)c1	none (no result: AmpC inh no detg)
Cc1nc2nc(SCC(=O)NCc3ccco3)nn2c(C)c1Cc1c(F)cccc1Cl	Sm TGR block 50µM
O=C1CC(N2CCN(c3ccccc3Cl)CC2)C(=O)N1c1ccc(F)cc1 (stereo not given)	Sm TGR block inconclusive, AmpC inh detg inconclusive
CCn1c(CN2CCOCC2)nc2cc(NC(=O)c3ccc([N+](=O)[O-])cc3)ccc21	none (no result: AmpC inh no detg)
CCOC(=O)c1ccc(N2C(=O)Cc3cc(OCC)c(OCC)cc3C2c2ccccc2)cc1 (stereo not given)	none (no result: AmpC inh no detg)
CCOC(=O)C(=Cc1ccc(-n2cncn2)cc1)C(=O)OCC	Sm TGR block 16µM
Cc1ccc(N2CC(C(=O)NCCC(C)C)CC2=O)cc1 (stereo not given)	none
CCc1ccc(NCCC(=O)c2ccc(Br)cc2)cc1	Sm TGR block 13µM
O=C(Cc1c[nH]c2ccccc12)NCc1ccccc1F	none
CCc1ccc2[nH]c(=O)c(C(c3nnnn3CCOC)N3CCN(c4ccc(F)cc4)CC3)cc2c1 (stereo not given)	Sm TGR block 50µM, AmpC inh detg inconclusive
COc1ccc(Cl)cc1C(=O)NNC(=O)c1csc(N2CCOCC2)n1	none
COc1ccccc1C(=O)NC(C)c1ccc(-n2ccnc2)cc1 (stereo not given)	none
COc1ccccc1NC(=O)Cn1cc(S(=O)(=O)Cc2ccccc2)c2ccccc21	none (no result: AmpC inh no detg)
CCN1CCc2nc(N)sc2C1	none
COC(=O)C1=C(C)NC(=O)NC1c1ccc([N+](=O)[O-])o1 (stereo not given)	Sm TGR block inconclusive
O=C(O)c1cc(-c2ccco2)nn1-c1ccc(Cl)cc1	Sm TGR block 5µM
Cc1ccc(S(=O)(=O)N2CCOCC2)cc1NC(=O)COC(=O)c1cnc(Cl)c(Cl)c1	AmpC inh detg inconclusive
Cc1ccc(-c2nn(-c3cccc(F)c3)cc2CN2CCN(c3ccccn3)CC2)o1	Sm TGR block inconclusive
O=C(CNc1ccccc1)N/N=C/c1cc([N+](=O)[O-])ccc1N1CCCC1	AmpC inh no detg 7.94µM
Cc1[nH]c2ccc(C(=O)N3CCN(c4ccccn4)CC3)cc2c1C	Sm TGR block inconclusive
COc1ccc2c(c1)Sc1ccccc1N2	Sm TGR block 22µM, AmpC inh detg inconclusive
CC(OC(=O)CC1CCCC1)C(=O)Nc1ccc(S(N)(=O)=O)cc1 (stereo not given)	none
CC(=O)c1cccc(NC(=O)CSc2nnc(C(C)N(C)C)n2Cc2ccccc2)c1 (stereo not given)	Sm TGR block 25µM
COC(=O)CCCC1=CC2=CC(=O)C(C)(OC(=O)c3cccs3)C(=O)C2=CN1C1CCCC1 (stereo not given)	none
CCNc1c([N+](=O)[O-])ncn1C	none
Cc1cc(C(=O)COC(=O)c2ccc(F)cc2)c(C)n1C	none (no result: Sm TGR block, AmpC inh detg)
CCOc1ccc2cc(C3CC(c4ccco4)=NN3S(=O)(=O)c3ccccc3)c(Cl)nc2c1 (stereo not given)	AmpC inh no detg inconclusive
CC(C)NC(=O)CCS(=O)(=O)c1cccc2nonc12	none
Cc1ccc(S(=O)(=O)NCC(=O)OC(C)C(=O)NC(=O)NC2CCCCC2)cc1C (stereo not given)	none
CC1CN(C(NC(=O)c2ccccc2)C(Cl)(Cl)Cl)CC(C)O1 (stereo not given)	Sm TGR block 20µM
Cc1c(C(=O)NC2CCN(Cc3ccccc3)C2)oc2c(Cl)cccc12 (stereo not given)	none
Cc1ccc(C(=O)Oc2cc(N)n(S(=O)(=O)c3ccc(C)cc3)n2)cc1	AmpC inh detg inconclusive
Cc1cc(C)cc(N2C(=O)CC(Sc3ncn[nH]3)C2=O)c1 (stereo not given)	Sm TGR block 0.5µM
COc1cccc2cc(C(=O)C3=C(O)C(=O)N(c4cc(C)on4)C3c3cccs3)oc12 (stereo not given)	Sm TGR block 28µM
CCOCc1nnc(NC(=O)C2CCN(C(=O)c3ccco3)CC2)s1	none
CC1Cc2nc(SCC(=O)N3CCN(c4ccccc4)CC3)n(C)c(=O)c2S1 (stereo not given)	AmpC inh no detg 1.58µM, AmpC inh detg inconclusive
O=S(=O)(c1ccc(F)cc1)c1nc(-c2ccccc2)oc1N1CCOCC1	Sm TGR block inconclusive, AmpC inh detg inconclusive
O=C(CCNC(=O)c1ccco1)Nc1ccccc1OC(F)F	AmpC inh detg inconclusive
O=C(NC1CCOCC1)C1CCC(=O)N(CCc2cccc(F)c2)C1 (stereo not given)	none
Cc1noc(/C=C/c2ccco2)c1S(=O)(=O)N1CCC(C(=O)N2CCc3ccccc3C2)CC1	Sm TGR block 11.2µM, AmpC inh detg inconclusive
N#Cc1c(NC(=O)c2ccc([N+](=O)[O-])o2)sc2c1CCC2	Sm TGR block 35.5µM
O=C(CCNc1cccc(F)c1)c1cc2ccccc2o1	Sm TGR block 0.35µM
Cc1cc(C(F)F)n2nc(C(=O)Nc3c(C)cccc3C)nc2n1	none (no result: AmpC inh no detg)

Screens (PubChem BioAssay)
